Source: PubChem BioAssay (EPA / NIEHS)
Results filed as inconclusive are left out. The source made the active and inactive calls. Rule for the calls: active = hit-call score of the fitted dose curve at least 0.9, where 1 is the maximum; inconclusive = response in the unintended direction; inactive = score below 0.9.

Assay: TOX21_p53_BLA_p4_viability: Viability Assessment in the Tox21 HCT-116 p53 Agonism Beta-lactamase Assay, Phase 4 (AID 2283597);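 note: hits lower the luminescence signal meaning cytotoxicity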
Method in brief: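 HCT-116 p53-bla cells, 4000/well, dosed after 5 h attachment and incubated 16 h at 37 °C, 5% CO2. Viability from CellTiter-Glo ATP luminescence after 30 min at room temperature, taken after the beta-lactamase read; loss of signal indicates cytotoxicity.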

| Structure (SMILES) | outcome |
| --- | --- |
| CCCO[Si](OCCC)(OCCC)OCCC | inactive |
| C=CC(C)CCCC(C)(C)O (stereo not drawn) | inactive |
| CCCC(O)C(CC)CO (stereo not drawn) | inactive |
| Cc1ccncc1 | inactive |
| CCCCCc1cccc(=O)o1 | inactive |
| CC(=O)CC(C)(C)C1CCCCC1 | inactive |
| C=C(C)C(=O)OCCC(C)OC(=O)C(=C)C (stereo not drawn) | inactive |
| CCCCCCCC(=O)N(C)C | inactive |
| Nc1ccn([C@H]2CC[C@@H](CO)O2)c(=O)n1 | inactive |
| CC(=O)c1ccc2ccccc2c1 | inactive |
| CC(C)(C)C1CCC(O)CC1 (stereo not drawn) | inactive |
| C=C(C)C(=O)OCCC[Si](OC)(OC)OC | inactive |
| O=S1(=O)CC=CC1 | inactive |
